Pf growth 48h = inhibits P. falciparum growth in the first generation, 48 h | Potency, µM (highest dose often 28.7 µM), most hits filed as inhibitors | AID 504832 | P. falciparum luciferase growth in erythrocytes, 48 h | 310,000 compounds, 5.9% hits
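A one-generation exposure of luciferase-tagged malaria parasites in RPMI 1640/Albumax erythrocyte culture, 37 C and 5% CO2. Inhibition is inferred from decreased luminescence after adding detection reagent.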
Pf growth 96h = P. falciparum growth inhibition at 96 hour, primary screen for plastid delayed-death inhibitors. P. falciparum luciferase reporter growth, 96 h. 320,000 compounds, 6.9% hits. AID 504834. Potency, µM (titrated, usually from 28.7 µM), most hits filed as inhibitors
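Luminescence readout: decreased luciferase signal marks inhibited growth of reporter-expressing P. falciparum in infected red cells (2% hematocrit, 0.05% parasitemia final), exposed to compound two generations (96 h, 37 C, 5% CO2).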
Shiga inhibitor = inhibitors of Shiga toxin in Vero cells. Vero cells, Shiga toxin protein synthesis inhibition reporter. inhibition, % at 38.7 µM. 290,000 compounds, 9.2% hits. AID 2315; in the data active = inhibition mostly above about 28%, no sharp cut-off; inactive = mostly below about 43%
NS1 function inh = inhibitors of influenza NS1 protein function. Potency, µM (highest dose often 46.1 µM). 270,000 compounds, 0.4% hits. AID 2326; calls by dose curve; note: actives are rising curves; nearly all actives have a fitted effect of over 50% in size
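S. cerevisiae expressing influenza A NS1, grown in glucose, washed, then diluted 1:100 into pH 6.0 -URA galactose medium with 23 nl compound. Growth recovery read as OD600; NS1-free strain serves as control.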
FBPA Giardia inh = Giardia lamblia aldolase inhibition; A8B2U2; purified Giardia FBPA; Potency, µM (titrated, usually from 59.6 µM), actives largely listed as inhibitors; 290,000 compounds, 0.71% hits; AID 2451; note: nearly all actives have a fitted effect of over 55% in size
Target sequence (A8B2U2 whole entry, looked up): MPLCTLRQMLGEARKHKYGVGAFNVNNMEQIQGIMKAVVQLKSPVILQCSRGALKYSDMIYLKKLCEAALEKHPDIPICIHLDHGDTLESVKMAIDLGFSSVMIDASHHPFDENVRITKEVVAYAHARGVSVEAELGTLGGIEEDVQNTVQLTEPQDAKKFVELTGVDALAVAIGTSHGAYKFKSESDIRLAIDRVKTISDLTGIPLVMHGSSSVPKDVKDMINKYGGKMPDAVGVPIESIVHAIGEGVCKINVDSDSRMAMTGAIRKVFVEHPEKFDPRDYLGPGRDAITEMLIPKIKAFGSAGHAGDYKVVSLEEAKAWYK
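Giardia FBPA (40 nM reagent) was preincubated 10 min at RT with compound (up to 57.5 uM final), then substrate plus GAPDH/TPI/NAD/arsenate coupling system with diaphorase/resazurin was added; resorufin fluorescence (525/598 nm) was read after 20 min.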
Cycloheximide cs = counter-screen for Shiga toxin inhibitors: cycloheximide protein synthesis inhibition | cell reporter, cycloheximide protein synthesis inhibition counterscreen | max response, % | 300,000 compounds, 12% hits; in the data active = max response mostly above about 13%, no sharp cut-off; inactive = mostly below about 14%; note: read at 38.3 µM for the half of the compounds with a filed dose
Each line names hits and unclear results; the compound was inactive in the other large screens. Only some compounds are listed: those with a hit (about 21% of all), similar ones and a draw of the others. Unless noted, calls come from the whole dose curve; as a rule, active = well fitted curve in the direction sought with a large enough effect; inconclusive = small, poorly fitted or top-dose-only effect, or another doubt; inactive = no such curve, though single readings can be large; an effect the other way counts as inactive or inconclusive.

CCOc1ccc(S(=O)(=O)Nc2ccc(C(=O)N3CCCC3)cc2)cc1C(N)=O	Pf growth 96h inconclusive (no result: FBPA Giardia inh)
COc1ccccc1-c1cc(C(=O)N/N=C/c2cccs2)c2ccccc2n1	Pf growth 96h 4.15µM (no result: Pf growth 48h)
Cc1nnc(SCc2nc(N)nc(Nc3ccccc3)n2)s1	Shiga inhibitor 69, Cycloheximide cs 38 (no result: FBPA Giardia inh)
CC(=O)NCCc1nc2cc(NC(=O)Nc3ccccc3)ccc2n1C	none
N#CC(C#N)=C1C=CC=CN1/C(=C\c1ccccc1)C(=O)c1cccs1	Pf growth 96h inconclusive, NS1 function inh inconclusive, Cycloheximide cs 24
O=C(COC(=O)C1CC2CCCC(C1)C2=O)Nc1ccccc1 (stereo not given)	none (no result: Shiga inhibitor, NS1 function inh, FBPA Giardia inh, Cycloheximide cs)
CC(=O)NCCNc1cc(-c2ccccc2C)ncn1	none (no result: Pf growth 48h, Pf growth 96h, Shiga inhibitor, NS1 function inh, Cycloheximide cs)
CC(C)Oc1ccc(C(=O)Nc2cc(S(=O)(=O)N3CCOCC3)ccc2N2CCOCC2)cc1	Pf growth 48h 13.1µM, Pf growth 96h inconclusive (no result: Shiga inhibitor, NS1 function inh, FBPA Giardia inh, Cycloheximide cs)
Cc1ccc(N=Nc2c(O)c3ccccc3[nH]c2=O)c(S(=O)(=O)N(C)C)c1	Pf growth 48h inconclusive, Pf growth 96h inconclusive, Shiga inhibitor 43, Cycloheximide cs 38
CC(C)N(Cc1c(O)ccc2c(=O)c(-c3ccc(Cl)cc3)coc12)C(C)C	FBPA Giardia inh inconclusive, Cycloheximide cs 17.5 (no result: Shiga inhibitor)
COc1cc2c(cc1NC(=O)C(C)N1CCN(S(=O)(=O)c3ccccc3[N+](=O)[O-])CC1)oc1ccccc12 (stereo not given)	Pf growth 96h 5.86µM, Shiga inhibitor 55.4, Cycloheximide cs 27.2 (no result: Pf growth 48h)
CC(=O)Nc1ccc(NC(=O)CSc2nnc(-c3cc(C)[nH]n3)n2N)cc1	Pf growth 96h inconclusive (no result: FBPA Giardia inh)
CCc1ccc(NC(=O)c2ccccc2NC(=O)C2CCCO2)cc1 (stereo not given)	Cycloheximide cs 65 (no result: Pf growth 48h)
Cc1ccc(CCN2CC(C(=O)NCCCN(C)Cc3ccccc3)CC2=O)cc1 (stereo not given)	none
COc1ccc(CNc2nc(NCc3ccc(OC)c(OC)c3)n(C(=O)c3cccs3)n2)cc1OC	Pf growth 48h inconclusive, Pf growth 96h 7.38µM
COc1ccc2c3c(c(=O)oc2c1)C1O[C@](CCCCN2C(=O)c4ccccc4C2=O)(Cc2cc(OC)c(OC)cc21)O3	Pf growth 48h 1.51µM, NS1 function inh inconclusive
O=C(c1cccc(F)c1)N1CCC2(CCCN(c3ccccn3)C2)CC1	none (no result: Pf growth 48h, Pf growth 96h, Shiga inhibitor, NS1 function inh, Cycloheximide cs)
CC(C)Cn1cnc2c1c(=O)n(CC(=O)O)c(=O)n2Cc1ccccc1	Pf growth 48h inconclusive, Pf growth 96h inconclusive
CCOC(=O)CSCC(=O)Nc1c(C(=O)C2CC2)oc2ccccc12	Pf growth 96h 5.9µM
CN(C)/C=N/c1ncc(C(=O)c2ccc(Cl)cc2Cl)s1	Pf growth 48h inconclusive, Pf growth 96h inconclusive (no result: NS1 function inh)
CC(C)C(=O)NC(=S)Nc1ccc(S(=O)(=O)NC2CCCCC2)cc1	Pf growth 96h 17µM (no result: FBPA Giardia inh)
COc1ccccc1C(=O)O/N=C(\N)c1ccc(Cl)cc1	Shiga inhibitor 90, Cycloheximide cs 52
NCCn1c(=O)c(CCc2ccccc2)nc2cncnc21	none (no result: Pf growth 48h, Pf growth 96h, Shiga inhibitor, NS1 function inh, Cycloheximide cs)
Cn1c(=O)c2nc(Cl)c(-c3ccccc3)nc2n(C)c1=O	Pf growth 48h 4.15µM, Pf growth 96h inconclusive
COc1ccc(CCC(=O)Nc2cc(Cl)ccc2OC)cc1	Pf growth 96h inconclusive (no result: Pf growth 48h)
CCC1(C)CC(CCN(Cc2ccco2)C(C)=O)(c2ccccc2)CCO1 (stereo not given)	Pf growth 48h inconclusive, Pf growth 96h 4.1µM
C/C(=N\NC(=O)C1(C)CC1(Br)Br)c1ccc(NC(=O)C2CCC2)cc1 (stereo not given)	Pf growth 48h inconclusive, Pf growth 96h 5.22µM
O=C(CSc1nc2ccccc2nc1N1CCOCC1)N1CCN(c2ccccc2)CC1	Pf growth 48h 9.3µM, Pf growth 96h inconclusive
CC(=O)c1ccc(-n2c(SCC(=O)c3c[nH]c4ccccc34)nc3ccccc3c2=O)cc1	Pf growth 48h 12µM, Pf growth 96h inconclusive, NS1 function inh inconclusive
O=C(COc1ccc2ccc(=O)oc2c1)Nc1nccs1	Shiga inhibitor 68, Cycloheximide cs 64
O=C(Oc1ccc2c(c1)OCC2=O)c1ccccc1	Shiga inhibitor active, Cycloheximide cs 44.5 (no result: Pf growth 96h)
Clc1ccc(Cc2nnc(-c3ccccc3Br)o2)cc1	Shiga inhibitor 39, Cycloheximide cs 22
Cn1c(=O)c2c(SCC(=O)NC3CCCC3)nc(CC(C)(C)C)nc2n(C)c1=O	Pf growth 48h inconclusive, Pf growth 96h 13.1µM (no result: FBPA Giardia inh)
COc1ccc(NC(=O)c2ccc(C)cc2)cc1	Pf growth 96h inconclusive, Cycloheximide cs 38 (no result: Shiga inhibitor)
O=C(O)c1nc(NCCc2ccccc2)ncc1Cl	none
CCN(CC(O)Cn1c2ccccc2c2ccccc21)S(=O)(=O)c1ccc(F)cc1 (stereo not given)	Pf growth 96h 13µM (no result: Pf growth 48h)
CN(Cc1ccccc1)CC(O)COc1ccc(CNCCCOc2cccnc2)cc1 (stereo not given)	Pf growth 48h 2.1µM, Pf growth 96h inconclusive
COc1ccc(/C=C(\C#N)c2nc3ccccc3[nH]2)cc1O	Shiga inhibitor 28.9, Cycloheximide cs 19.1
COC(=O)Nc1ccc(SCC(=O)c2ccccc2)cc1	Shiga inhibitor 61.9, Cycloheximide cs 51.0 (no result: NS1 function inh)
CCOc1ccc(CCNC(=O)CS(=O)Cc2nc(-c3ccccc3C)oc2C)cc1OCC (stereo not given)	Pf growth 96h inconclusive (no result: FBPA Giardia inh)
N#CCCn1c(=O)c(-c2cccs2)nc2cnc(Oc3cccc(Cl)c3)nc21	none (no result: Pf growth 48h, Pf growth 96h, Shiga inhibitor, NS1 function inh, Cycloheximide cs)
O=C(CCC1CCCN(C(=O)c2ccsc2)C1)NCc1ccc(F)c(F)c1 (stereo not given)	Pf growth 96h inconclusive
CN1CCN(C=Nc2nc3ccccc3nc2N2CCCC2)CC1	none
O=C(OCc1nnc(-c2ccccc2)o1)C1CC(=O)N(CCc2ccccc2)C1 (stereo not given)	none (no result: Shiga inhibitor, NS1 function inh, FBPA Giardia inh, Cycloheximide cs)
CCCN(CCC)Cc1cc(=O)oc2cc3c(cc12)CCC3	Pf growth 48h inconclusive, Pf growth 96h inconclusive
Nc1nc(-c2ccccc2)c(-c2ccccc2)c(-c2nc(N)nc(-c3ccccc3)c2-c2ccccc2)n1	none (no result: Pf growth 48h, Pf growth 96h, Shiga inhibitor, FBPA Giardia inh, Cycloheximide cs)
Cc1nc2sc(C(c3cccs3)N3CCN(c4cccc(Cl)c4)CC3)c(O)n2n1 (stereo not given)	Pf growth 96h inconclusive
